{"source": "PubChem BioAssay (NCI)", "note": "This is part of a sample that, as a whole, favours compounds with a hit. Of some 83,000 tested, about 20% had one in any assay.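 The test compound was applied at a single concentration to cells in 96-well plates for 48 hours, and percent growth was recorded.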 Active and inactive are the calls of the source.", "data": [{"test_system": "SW-620 colon", "test": "NCI-60 one-dose screen, 48 h (100 = growth as untreated, 0 = no growth, -100 = all killed)", "conditions": "10 µM unless noted", "protocol": "Growth inhibition of the SW-620 human tumor cell line is measured as a screen for anti-cancer activity. Cells are grown in 96 well plates and exposed to the test compound for 48 hours. Compounds are tested at a single concentration, which is 10^-5 M for most compounds. The reported endpoint is percent growth (GI% or GIPRCNT), where numbers from 0 - 100% represent growth inhibition, and numbers from -100% - 0 represent cell death. For example, a value of 40 represents 60% growth inhibition. A value of 0 means no net growth occurred over the course of the experiment. A value of -40 indicates 40% of cells at the beginning of the experiment died by the end of the experiment. A value of -100 means all cells are dead at the end of the experiment.\nNCI-60 Human Tumor Cell Lines Screen was performed using the standard one-dose NCI protocol, which is described in more detail at https://dtp.cancer.gov/discovery_development/nci-60/default.htm.\nCompounds with GIPRCNT values below 10 were considered active. Activity score was based on GIPRCNT using the following formula: […]\nScore is 0 for GIPRCNT values of 100 or above, 50 for GIPRCNT values of 0, and 100 for GIPRCNT values of -100.", "values": [{"smiles": "CC(=O)[C@@H]1CC[C@]2(C(N)=O)CC[C@]3(C)[C@H](CC[C@@H]4[C@@]5(C)CCCNC(C)(C)[C@@H]5CC[C@]43C)[C@@H]12", "growth": "90.4% (inactive)"}, {"smiles": "O=C(CCN1CCCC1)Nc1ccc2c(NCCCCc3ccccc3)c3ccccc3nc2c1", "growth": "-60.5% (active)"}, {"smiles": "O=C(c1nnc(Nc2ccccc2Br)o1)c1c[nH]c2ccccc12", "growth": "98.7% (inactive)"}, {"smiles": "CCN1CCN(CCNc2nccc(-c3c(-c4cccc(OC)c4)nc4occn34)n2)S1(=O)=O", "growth": "132% (inactive)"}, {"smiles": "COc1ccc(N2CCN(c3ccc(NC4=C(Cl)C(=O)c5ncccc5C4=O)cc3)CC2)cc1", "growth": "15.9% (inactive)"}, {"smiles": "O=C(O)c1ccc(NCc2cn(-c3ccc(C(F)(F)F)cc3)nc2-c2ccc(C(=O)O)cc2)cc1", "growth": "110% (inactive)"}, {"smiles": "Cc1ccc(C(=O)/C(=C\\c2ccc([N+](=O)[O-])cc2)S(=O)Cc2ccc(F)cc2)cc1", "note": "(stereo not given)", "growth": "-27.7% (active)"}, {"smiles": "O=C(CSc1nc2ccccc2[nH]1)NCc1ccccc1", "growth": "99.2% (inactive)"}, {"smiles": "Cc1nn(-c2ccccc2)c(Oc2c(Cl)cccc2Cl)c1/C=N/N=c1\\sc2ccccc2n1C", "growth": "34.7% (inactive)"}, {"smiles": "COc1ccc(-c2cnc3c(-c4cccc5ncccc45)cnn3c2)cc1", "growth": "73.8% (inactive)"}, {"smiles": "NC(=NCc1ccccc1)C(N=Nc1ccccc1)C(=O)NCc1ccccc1", "note": "(stereo not given)", "growth": "61.5% (inactive)"}, {"smiles": "CNC(=O)c1cccc(Cn2nc(C)c(NC(=O)c3ccc(COc4ccc(C(F)(F)F)cc4C)cc3)c2C)c1", "growth": "77.3% (inactive)"}, {"smiles": "Nc1ccccc1NC(=O)c1ccc(-n2nc(-c3ccccc3)c3ccccc32)cc1", "growth": "84.8% (inactive)"}, {"smiles": "COc1cccc(-c2nc3occn3c2-c2ccnc(NCCNS(=O)(=O)c3cccc4ccccc34)n2)c1", "growth": "113% (inactive)"}, {"smiles": "O=C(/C(=C\\c1ccc([N+](=O)[O-])cc1)S(=O)Cc1ccc(Cl)cc1)c1ccc(Cl)cc1", "note": "(stereo not given)", "growth": "28% (inactive)"}, {"smiles": "COc1cccc(-c2ccc3c(c2)NC(=O)/C3=C\\c2ccc[nH]2)c1", "growth": "25.1% (inactive)"}, {"smiles": "CC(=O)Oc1ccc(/C=N/NC(N)=S)nc1", "growth": "60.9% (inactive)"}, {"smiles": "N/C(=N\\C(N)=N\\c1nc2ccccc2s1)c1cccc(Cl)c1", "growth": "98.5% (inactive)"}, {"smiles": "CCOC(=O)c1cc(C(=O)c2ccc(OC)cc2)n2ccc(/C=C/c3cc[n+](CC(=O)c4ccc(OC)cc4)cc3)cc12", "growth": "5.72% (active)"}, {"smiles": "O=C(Cc1ccccc1)NNc1nc(Cl)nc(N2CCN(C(c3ccccc3)c3ccccc3)CC2)n1", "growth": "82.3% (inactive)"}, {"smiles": "COC(=O)C1=C(C(=O)ON)[C@@H]2C=C[C@@]1([C@@H](Cc1ccccc1)Nc1ccccc1)O2", "growth": "-71.2% (active)"}, {"smiles": "COc1cc(-c2n/c(=C\\c3c(O)[nH]c4ccc(Cl)cc34)cc3c2=Nc2ccccc2-3)ccc1F", "growth": "-1.7% (active)"}, {"smiles": "Cc1cccc(NC(=O)Nc2ccc(-n3cnc4cc(-c5ccc(O)cc5)ccc43)cc2)c1", "growth": "29.6% (inactive)"}, {"smiles": "COc1ccc(C(=O)NNc2nc(Cl)nc(N3CCN(C(c4ccccc4)c4ccccc4)CC3)n2)cc1", "growth": "9.22% (active)"}, {"smiles": "Oc1c(Cl)cc(Cl)c(Cl)c1CNCCNCc1c(O)c(Cl)cc(Cl)c1Cl", "growth": "31.5% (inactive)"}, {"smiles": "CCCC/C=N/NC(=S)NCc1ccccc1", "growth": "96.1% (inactive)"}, {"smiles": "CN(CCN(C)c1ccc(C(=N)N)cc1)c1ccc(C(=N)N)cc1", "growth": "104% (inactive)"}, {"smiles": "CCC(=O)Oc1ccc(/C(=C(\\C)c2ccccc2)c2ccc(OCCN3CCCCC3)cc2)cc1", "growth": "87.1% (inactive)"}, {"smiles": "N#C/C(=C\\c1cccc(C#N)c1)c1ccccc1", "growth": "105% (inactive)"}, {"smiles": "COc1ccc(C(=O)c2cc(C)c(OC)c(C)c2)c(OC)c1NC(C)=O", "growth": "21.2% (inactive)"}, {"smiles": "O=C(/C(=C/c1ccc([N+](=O)[O-])cc1)SCc1ccc(F)cc1)c1ccc(F)cc1", "growth": "-27.5% (active)"}, {"smiles": "Cn1cc(CC2CC(=O)N(c3ccccc3)C2=O)sc1=NC(=O)c1ccccc1", "note": "(stereo not given)", "growth": "94.5% (inactive)"}, {"smiles": "NS(=O)(=O)c1ccc(CCN2C(=O)C3C(C2=O)C2(Cl)C(Cl)=C(Cl)C3(Cl)C2(Cl)Cl)cc1", "note": "(stereo not given)", "growth": "105% (inactive)"}, {"smiles": "COc1cc(-c2csc(NC(=O)c3cc(F)cc(C(F)(F)F)c3)n2)cc(OC)c1OC", "growth": "32.4% (inactive)"}, {"smiles": "C/C(=N\\NC(=O)CSc1nc2ccccc2c(=O)n1CCc1ccc(S(N)(=O)=O)cc1)c1ccccn1", "growth": "32.1% (inactive)"}, {"smiles": "N#C/C(=C\\c1c(-c2ccccc2)[nH]c2ccccc12)C(=O)c1ccc(Cl)cc1", "growth": "21.1% (inactive)"}, {"smiles": "Cc1ccc(C(=O)/C(=C\\c2ccc([N+](=O)[O-])cc2)S(=O)Cc2ccc(Cl)cc2)cc1", "note": "(stereo not given)", "growth": "7.46% (active)"}, {"smiles": "C=C(C)[C@@H]1CC[C@]2(C(=O)N[C@H](CO)Cc3ccccc3)CC[C@]3(C)[C@H](CC[C@@H]4[C@@]5(C)CCCNC(C)(C)[C@@H]5CC[C@]43C)[C@@H]12", "growth": "-82.3% (active)"}, {"smiles": "COc1cccc(-c2cc(C(=O)Nc3ccc(/C=C/c4ccc(OC5CCN(C)CC5)cc4)cc3)ccc2OC)c1", "growth": "-60.5% (active)"}, {"smiles": "O=C(/C=C/c1ccc(Cl)cc1)c1ccc(NC(=O)N2CCN(c3cc4c(cc3F)c(=O)c(C(=O)O)cn4C3CC3)CC2)cc1", "growth": "97.2% (inactive)"}]}]}
